Design in all cases: scale not given: direction of the effect not stated beside the values
The target in experiment [1] is Protein translocase subunit SecA (Escherichia coli (strain K12)) (UniProt P10408). In words: Assay to Identify E. coli SecA ATPase Inhibitors. It is filed as functional. The conditions noted are these: 30 µM.
Experiment [2] has as its target T1, Ubiquitin-activating enzyme e1, putative (Leishmania donovani (strain BPK282A1)) (UniProt E9BSI1).
T1 sequence (whole entry): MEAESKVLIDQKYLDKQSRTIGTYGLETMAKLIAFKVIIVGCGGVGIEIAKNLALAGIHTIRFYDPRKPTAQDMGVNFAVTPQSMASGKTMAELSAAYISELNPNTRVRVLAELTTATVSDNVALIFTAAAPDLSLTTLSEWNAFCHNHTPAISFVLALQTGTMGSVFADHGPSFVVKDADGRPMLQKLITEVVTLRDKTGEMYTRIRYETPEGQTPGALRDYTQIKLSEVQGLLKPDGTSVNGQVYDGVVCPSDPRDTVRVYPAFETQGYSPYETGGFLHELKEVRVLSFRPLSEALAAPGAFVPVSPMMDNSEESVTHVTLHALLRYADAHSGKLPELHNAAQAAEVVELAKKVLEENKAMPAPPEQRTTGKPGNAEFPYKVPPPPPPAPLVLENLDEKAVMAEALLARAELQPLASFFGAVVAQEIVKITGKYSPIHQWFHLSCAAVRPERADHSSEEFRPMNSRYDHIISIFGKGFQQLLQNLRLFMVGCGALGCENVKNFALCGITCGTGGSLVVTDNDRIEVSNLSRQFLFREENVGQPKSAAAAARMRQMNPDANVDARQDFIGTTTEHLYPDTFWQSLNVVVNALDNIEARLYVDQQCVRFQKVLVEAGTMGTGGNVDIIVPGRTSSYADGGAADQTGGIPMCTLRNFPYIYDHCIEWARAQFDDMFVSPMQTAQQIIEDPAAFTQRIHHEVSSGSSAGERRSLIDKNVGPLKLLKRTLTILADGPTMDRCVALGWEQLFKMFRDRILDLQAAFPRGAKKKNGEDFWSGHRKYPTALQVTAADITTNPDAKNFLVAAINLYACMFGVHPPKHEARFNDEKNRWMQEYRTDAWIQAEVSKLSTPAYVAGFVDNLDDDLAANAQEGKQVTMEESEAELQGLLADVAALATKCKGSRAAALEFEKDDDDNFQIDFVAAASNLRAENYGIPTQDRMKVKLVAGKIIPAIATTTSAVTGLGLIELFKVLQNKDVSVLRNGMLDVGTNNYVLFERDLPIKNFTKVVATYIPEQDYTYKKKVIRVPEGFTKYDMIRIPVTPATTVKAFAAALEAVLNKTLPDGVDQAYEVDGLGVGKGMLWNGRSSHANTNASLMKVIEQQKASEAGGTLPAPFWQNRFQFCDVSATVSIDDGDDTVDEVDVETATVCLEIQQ
Kind of experiment: Leishmania donovani Ubiquitin Activating Enzyme (LdE1). To be noted: 30 µM. It counts as functional.

Experiment [3] addresses AMP-activated protein kinase, AMPK (Homo sapiens) (UniProt P54646+O43741+P54619+Q9UGJ0+Q9Y478+Q13131+Q9UGI9). Kind of experiment: AMP-dependent Kinase enzyme assay. An in vitro enzyme assay that detects ADP turnover that is directly proportional to AMPK activity. This uses naive AMPK that is activated during the assay with MK-8722. It is filed as functional. To be noted: 30 µM.

Experiment [4] concerns the target Sialic acid-binding Ig-like lectin 9 (Homo sapiens) (UniProt Q9Y336). Kind of experiment: Hs-Siglec9 ALPHAscreen SOP 20170721. The conditions noted are these: 10 µM.
The test system of experiment [5] is Trypanosoma cruzi. Kind of experiment: Trypanosoma cruzi phosphomannomutase and mannose-1-phosphate guanylyltransferase assay. It is filed as functional. The conditions noted are these: 10 µM.
The target of experiment [6] is T2, Arginase-2, mitochondrial (Homo sapiens) (UniProt P78540).
T2 sequence (whole entry): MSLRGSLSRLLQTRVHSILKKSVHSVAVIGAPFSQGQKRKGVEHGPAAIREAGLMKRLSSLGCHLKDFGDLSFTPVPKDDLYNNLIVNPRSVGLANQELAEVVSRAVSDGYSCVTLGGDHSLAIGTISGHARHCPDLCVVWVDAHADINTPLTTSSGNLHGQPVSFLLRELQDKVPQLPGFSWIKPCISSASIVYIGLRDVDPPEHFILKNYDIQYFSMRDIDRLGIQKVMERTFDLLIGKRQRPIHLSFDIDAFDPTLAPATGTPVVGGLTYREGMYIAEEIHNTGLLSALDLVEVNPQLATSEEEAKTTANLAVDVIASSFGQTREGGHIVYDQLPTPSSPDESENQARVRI
Kind of experiment: in vitro enzyme assay to detect the production of urea directly proportional to the activity of Arginase II. Further: in the data most compounds retested in dose-response had high values. To be noted: 33.3 µM. It is filed as functional.

For experiment [7], the target named is T3, Proteasome subunit beta (Trypanosoma cruzi) (UniProt O96673).
T3 sequence (whole entry): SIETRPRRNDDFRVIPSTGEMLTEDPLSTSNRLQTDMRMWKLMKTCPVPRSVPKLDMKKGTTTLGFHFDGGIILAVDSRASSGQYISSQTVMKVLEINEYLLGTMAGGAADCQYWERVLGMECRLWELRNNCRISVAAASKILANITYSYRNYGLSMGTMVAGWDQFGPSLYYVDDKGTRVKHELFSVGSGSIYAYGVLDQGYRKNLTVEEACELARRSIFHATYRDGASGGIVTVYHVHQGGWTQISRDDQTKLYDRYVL
Kind of experiment: Trypanosoma cruzi proteasome chymotrypsin-like activity (TcProtChymo) assay. Further: in the data most compounds retested in dose-response had high values. The conditions noted are these: 9.37 µM. It is filed as functional.

The species entered for experiment [8] is Homo sapiens. In words: To identify inhibition of the IFN signalling (Jak-Stat) pathway via expression of an eGFP reporter gene under the control of an IFN-stimulated response element (ISRE) containing MxA promoter. It is filed as functional. The conditions noted are these: 30 µM. (In general: Reporter assays use an easily measured gene product as a stand-in for the process of interest.)

Experiment [9] addresses T4, Tyrosyl-tRNA synthetase, putative (Trypanosoma cruzi (strain CL Brener)) (UniProt Q4DSP6).
T4 sequence (whole entry): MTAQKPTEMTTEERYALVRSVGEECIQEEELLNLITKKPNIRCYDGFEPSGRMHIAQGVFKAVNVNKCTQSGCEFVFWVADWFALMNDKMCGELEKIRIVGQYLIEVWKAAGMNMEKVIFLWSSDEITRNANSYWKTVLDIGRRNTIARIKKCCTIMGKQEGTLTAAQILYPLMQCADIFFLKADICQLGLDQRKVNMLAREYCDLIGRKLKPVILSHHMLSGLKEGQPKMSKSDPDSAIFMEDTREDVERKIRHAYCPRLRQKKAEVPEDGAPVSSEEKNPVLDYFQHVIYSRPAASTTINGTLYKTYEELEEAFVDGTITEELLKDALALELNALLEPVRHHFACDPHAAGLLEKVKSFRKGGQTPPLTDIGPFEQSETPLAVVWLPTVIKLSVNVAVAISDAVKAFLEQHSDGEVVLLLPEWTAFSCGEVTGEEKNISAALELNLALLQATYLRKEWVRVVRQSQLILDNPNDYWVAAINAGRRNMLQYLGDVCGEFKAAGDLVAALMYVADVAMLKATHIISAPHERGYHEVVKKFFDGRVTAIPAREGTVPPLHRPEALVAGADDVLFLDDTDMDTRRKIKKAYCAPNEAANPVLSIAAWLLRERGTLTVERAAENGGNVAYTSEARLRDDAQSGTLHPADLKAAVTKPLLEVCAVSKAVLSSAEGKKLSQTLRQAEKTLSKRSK
In words: Trypanosoma cruzi tyrosyl tRNA synthetase (TcYRS) _High Tyrosine SOP. Further: in the data most compounds retested in dose-response had high values. It is filed as functional. The conditions noted are these: 30 µM.

The target in experiment [10] is T4, Tyrosyl-tRNA synthetase, putative (Trypanosoma cruzi (strain CL Brener)). Kind of experiment: Trypanosoma cruzi tyrosyl tRNA synthetase (TcYRS) SOP. It is filed as functional. The conditions noted are these: 30 µM.
Experiment [11] addresses Chromo domain-containing protein 1 (Saccharomyces cerevisiae (strain ATCC 204508 / S288c) (Baker's yeast)) (UniProt P32657). In words: ScCHD-1 Enzyme Inhibition Assay. Further: in the data most compounds retested in dose-response had high values. It counts as functional. To be noted: 30 µM.

The structures appear in SMILES notation. For some of these results: Measured potencies and affinities stand elsewhere.

The record followed here is ChEMBL document CHEMBL3988442, “University of Dundee, Small-Polar-MMV Screening Library” (2021).

Sialic acid-binding Ig-like lectin 9 (Homo sapiens), sequence (Q9Y336 whole entry): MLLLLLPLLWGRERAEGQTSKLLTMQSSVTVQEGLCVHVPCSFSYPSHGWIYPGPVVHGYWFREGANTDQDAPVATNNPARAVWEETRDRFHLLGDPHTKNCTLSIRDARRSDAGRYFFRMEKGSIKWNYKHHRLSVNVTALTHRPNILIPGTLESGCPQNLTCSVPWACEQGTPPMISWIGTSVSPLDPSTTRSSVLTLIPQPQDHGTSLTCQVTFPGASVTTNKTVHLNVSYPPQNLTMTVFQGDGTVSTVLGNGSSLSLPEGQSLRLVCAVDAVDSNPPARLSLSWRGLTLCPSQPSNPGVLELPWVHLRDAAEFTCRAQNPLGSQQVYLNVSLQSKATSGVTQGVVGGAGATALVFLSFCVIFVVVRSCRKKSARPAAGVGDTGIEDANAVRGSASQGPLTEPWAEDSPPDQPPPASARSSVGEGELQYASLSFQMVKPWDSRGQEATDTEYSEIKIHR
Protein translocase subunit SecA (Escherichia coli (strain K12)), sequence (P10408 whole entry): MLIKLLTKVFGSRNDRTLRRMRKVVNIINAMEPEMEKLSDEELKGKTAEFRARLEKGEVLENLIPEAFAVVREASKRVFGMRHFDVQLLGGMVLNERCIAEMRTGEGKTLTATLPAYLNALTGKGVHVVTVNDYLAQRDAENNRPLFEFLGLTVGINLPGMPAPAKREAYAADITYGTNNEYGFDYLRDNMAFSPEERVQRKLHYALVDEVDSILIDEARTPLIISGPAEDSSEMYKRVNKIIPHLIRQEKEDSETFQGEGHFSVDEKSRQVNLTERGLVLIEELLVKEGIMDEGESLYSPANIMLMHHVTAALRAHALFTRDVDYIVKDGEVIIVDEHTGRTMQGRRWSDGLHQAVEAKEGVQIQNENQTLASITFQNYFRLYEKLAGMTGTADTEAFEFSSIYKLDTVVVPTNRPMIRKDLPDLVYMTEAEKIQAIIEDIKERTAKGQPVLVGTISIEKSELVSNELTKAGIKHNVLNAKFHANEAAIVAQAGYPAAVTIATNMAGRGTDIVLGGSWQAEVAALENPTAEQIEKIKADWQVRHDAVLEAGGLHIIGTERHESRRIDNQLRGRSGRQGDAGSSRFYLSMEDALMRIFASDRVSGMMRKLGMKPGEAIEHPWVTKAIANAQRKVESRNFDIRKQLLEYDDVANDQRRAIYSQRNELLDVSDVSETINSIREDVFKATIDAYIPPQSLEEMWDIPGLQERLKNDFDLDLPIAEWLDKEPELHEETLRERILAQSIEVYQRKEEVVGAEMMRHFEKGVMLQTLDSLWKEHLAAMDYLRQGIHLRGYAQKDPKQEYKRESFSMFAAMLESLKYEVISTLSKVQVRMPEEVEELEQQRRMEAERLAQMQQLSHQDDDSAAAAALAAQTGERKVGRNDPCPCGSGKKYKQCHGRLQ
Chromo domain-containing protein 1 (Saccharomyces cerevisiae (strain ATCC 204508 / S288c) (Baker's yeast)), sequence (P32657 whole entry, the tested form may be a part): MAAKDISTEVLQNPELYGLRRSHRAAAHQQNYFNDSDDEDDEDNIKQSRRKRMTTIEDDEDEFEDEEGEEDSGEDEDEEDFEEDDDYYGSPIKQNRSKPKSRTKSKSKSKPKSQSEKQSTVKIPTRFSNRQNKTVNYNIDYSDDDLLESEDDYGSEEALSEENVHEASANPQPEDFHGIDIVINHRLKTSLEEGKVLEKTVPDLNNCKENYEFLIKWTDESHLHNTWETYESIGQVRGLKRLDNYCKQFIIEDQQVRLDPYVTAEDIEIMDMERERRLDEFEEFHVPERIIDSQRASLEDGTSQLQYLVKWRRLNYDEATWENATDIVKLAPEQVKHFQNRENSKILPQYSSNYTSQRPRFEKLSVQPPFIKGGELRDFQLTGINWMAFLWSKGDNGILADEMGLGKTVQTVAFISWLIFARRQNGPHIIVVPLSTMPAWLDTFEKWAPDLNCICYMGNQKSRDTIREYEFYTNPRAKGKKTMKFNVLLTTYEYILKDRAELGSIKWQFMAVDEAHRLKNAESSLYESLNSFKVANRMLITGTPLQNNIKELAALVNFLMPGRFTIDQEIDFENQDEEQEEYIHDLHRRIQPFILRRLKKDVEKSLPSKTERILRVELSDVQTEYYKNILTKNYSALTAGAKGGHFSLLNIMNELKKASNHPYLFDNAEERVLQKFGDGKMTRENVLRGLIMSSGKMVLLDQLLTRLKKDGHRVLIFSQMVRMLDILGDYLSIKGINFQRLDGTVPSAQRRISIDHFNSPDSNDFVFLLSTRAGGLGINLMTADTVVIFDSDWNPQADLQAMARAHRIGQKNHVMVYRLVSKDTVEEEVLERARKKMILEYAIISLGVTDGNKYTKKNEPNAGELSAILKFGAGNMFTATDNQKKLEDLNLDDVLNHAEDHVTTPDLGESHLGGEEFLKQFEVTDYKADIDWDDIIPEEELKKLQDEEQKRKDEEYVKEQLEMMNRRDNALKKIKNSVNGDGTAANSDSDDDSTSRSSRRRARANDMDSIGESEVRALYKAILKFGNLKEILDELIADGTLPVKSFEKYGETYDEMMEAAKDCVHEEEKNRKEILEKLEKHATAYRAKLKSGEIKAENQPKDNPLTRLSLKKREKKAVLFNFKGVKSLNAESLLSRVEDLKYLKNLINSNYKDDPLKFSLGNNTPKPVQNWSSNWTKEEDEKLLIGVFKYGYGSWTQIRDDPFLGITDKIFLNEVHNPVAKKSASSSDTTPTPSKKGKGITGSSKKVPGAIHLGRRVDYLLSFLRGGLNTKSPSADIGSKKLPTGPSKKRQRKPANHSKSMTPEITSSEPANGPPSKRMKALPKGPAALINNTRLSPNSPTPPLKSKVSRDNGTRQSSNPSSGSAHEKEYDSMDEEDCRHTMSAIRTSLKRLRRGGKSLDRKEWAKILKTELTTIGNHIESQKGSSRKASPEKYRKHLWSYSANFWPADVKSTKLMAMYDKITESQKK

As for `Cc1ccc(Cc2cnc(NC(=O)C3CNC(=O)N3)s2)cc1F` (stereo unspecified), the Percent Effect in experiment [1] is -2.83%; in experiment [2] it was 8.86%; in experiment [3], 4.79%; in [4], 5.91%; in experiment [5], 0.308%; in [6], 1.5%. In addition, the Percent Effect in [7] is 16.6%; in [8], -4.36%; in experiment [9] it was -3.12%; in experiment [10], 17.7%; in experiment [11] it was -8.88%.
For `COCCN1CCN(CCS(=O)(=O)C(F)(F)F)CC1C` (stereo unspecified), the Percent Effect in [1] was -3.49%; in experiment [2], 8.11%; in [3] it was -8.33%; in experiment [4], 4.35%; in [5], -3.62%; in experiment [6] it was -4.25%. For the same compound, the Percent Effect was 0.179% in experiment [7]; 25.8% in experiment [8]; 2.97% in experiment [9]; 11% in [10]; 9.67% in experiment [11].
As to `CC(C(=O)NCc1ccnc(Oc2ccc(F)cc2)c1)n1cncn1` (stereo unspecified), the Percent Effect in [1] was -3.42%; in experiment [2] it was -54%; in [3], -1.15%; in experiment [4], 7.66%; in experiment [5], 3.86%; in experiment [6] it was 4.29%. The Percent Effect in experiment [7] is 9.31%; in [8], 0.85%; in experiment [9], 4.76%; in [10], 14.6%; in experiment [11], -1.39%.
For `CCn1nccc1CNC(=O)C(C)n1cc2c(n1)c(C)nn2C` (stereo unspecified), the Percent Effect was -5.47% in experiment [1]; 20% in experiment [2]; -7.37% in [3]; 0.228% in [4]; 0.197% in experiment [5]; -11.4% in experiment [6]. In addition, the Percent Effect is 10.5% in [7]; 2.05% in experiment [8]; 5.29% in experiment [9]; 12.8% in experiment [10]; -12.4% in [11].
In the case of `CCc1cnc(CN(C)C2CCN(CCc3ccccn3)C2)o1` (stereo unspecified), the Percent Effect in experiment [1] is 3.36%; in [2] it was 9.72%; in experiment [3], -16%; in experiment [4], 1.45%; in [5], -3.21%; in [6], 3.97%. Moreover, the Percent Effect in [7] stood at 25.6%; in experiment [8], 0.763%; in experiment [9], 10.5%; in experiment [10], 5.13%; in [11], 107%.
Take `CN1CCN(C(=O)Cc2cccc(F)c2)Cc2cccnc21`: the Percent Effect in [1] is -3.84%; in experiment [2], 2.6%; in [3], -0.44%; in [4] it was 1.15%; in [5], 8.55%; in experiment [6] it was -9.65%. The Percent Effect in [7] was -0.499%; in experiment [8] it was 6.92%; in [9] it was 2.15%; in experiment [10], 3.7%; in experiment [11], -6.06%.
Take `Cc1noc(C)c1CNCC1CCN(CC(O)c2ccccc2)CC1` (stereo unspecified): the Percent Effect in [1] was -1.37%; in experiment [2], 11.4%; in [3] it was -4.26%; in experiment [4] it was 6.03%; in [5], -1.54%; in experiment [6] it was -1.5%. Besides, the Percent Effect in [7] is 9.09%; in experiment [8], -17.5%; in experiment [9] it was 4.17%; in experiment [10], 17.7%; in experiment [11], -18%.
Consider `Cc1ccc(CNC(=O)Cn2ncc3c2c(C)nn3C)cc1`, for which the Percent Effect in experiment [1] was 0.175%; in [2] it was 4%; in experiment [3], 4.44%; in experiment [4] it was 1.31%; in experiment [5], -6.68%; in experiment [6], -16.4%. The Percent Effect in experiment [7] was 10.2%; in experiment [8], 6.77%; in experiment [9] it was 3.17%; in experiment [10] it was 7.69%; in [11], -8.77%.
`Cc1ccc(C)c(-c2csc(N)c2C#N)c1`: the Percent Effect in [1] is -2.81%; in experiment [2], -1.33%; in experiment [3], -2.97%; in experiment [4], 7.24%; in [5] it was 0.589%; in experiment [6] it was -10%. In addition, the Percent Effect is 4.99% in [7]; 14.2% in experiment [8]; -12.7% in experiment [9]; -12.8% in [10]; 2.05% in [11].
In the case of `c1cc(CN2CCN(Cc3cscn3)CC2)cs1`, the Percent Effect in [1] is -1.31%; in experiment [2], 10.4%; in [3] it was 3.68%; in [4] it was -2.63%; in experiment [5], -2.25%; in experiment [6], 4%. The Percent Effect in [7] was 2.67%; in [8] it was 29.1%; in experiment [9], 2.86%; in experiment [10] it was 2.35%; in experiment [11], -6.18%.
Regarding `Cc1nc2c(c(NC3CC3)n1)CCN(C(=O)C(C)(C)O)CC2`, the Percent Effect in [1] was -2.61%; in experiment [2] it was 10.8%; in [3], 2.64%; in experiment [4], -8.96%; in experiment [5], -4.99%; in experiment [6], -0.319%. Besides, the Percent Effect is 28% in experiment [7]; 23.3% in experiment [8]; 3.24% in [9]; 7.69% in experiment [10]; -1.94% in experiment [11].
